# Assay results: the supplement of paper PMC3334620
# In all, about 33,000 sequences were measured (“E-score (-0.5 to 0.5)”: median about -0.017, highest 2% from about 0.3 on). The list comes from a sample in which the highest values are over-represented; it also holds similar and randomly drawn sequences.
# Target: T1, Sut1 (UniProt P53032)
# T1 sequence: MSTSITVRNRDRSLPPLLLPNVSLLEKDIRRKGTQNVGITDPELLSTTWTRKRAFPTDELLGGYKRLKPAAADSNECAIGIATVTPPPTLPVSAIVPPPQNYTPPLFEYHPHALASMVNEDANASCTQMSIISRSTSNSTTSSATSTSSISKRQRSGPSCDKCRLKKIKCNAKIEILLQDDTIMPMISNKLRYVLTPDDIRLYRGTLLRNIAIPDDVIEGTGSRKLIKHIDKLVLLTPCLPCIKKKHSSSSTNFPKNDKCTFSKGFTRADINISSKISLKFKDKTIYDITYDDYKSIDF
# Experiment: PBM E-score (8-mer binding enrichment) (E-score (-0.5 to 0.5)); higher = stronger / more preferred TF binding
# Conditions: protein concentration: 200 nM; construct: GST-full length
# How it was run: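 PURExpress in vitro transcription/translation supplied GST-tagged yeast transcription factors, either full-length or DNA-binding domain. Applied at about 100-200 nM to universal all-10-mer Agilent arrays double-stranded by primer extension, the bound protein was detected with fluorescent anti-GST. E-scores, modified Wilcoxon-Mann-Whitney statistics, were given by the Universal PBM Analysis Suite to ungapped eight-base words pooled with their reverse complements after masliner normalisation.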
row,Sequence,PBM E-score
1,CTCTCGGC,-0.0324
2,CTCCGTGC,0.321
3,AACACCGC,-0.0108
4,AAATTTTA,0.125
5,ATATATAT,0.302
6,TTAATTAA,0.0737
7,CCGTTCTC,0.0465
8,CAGTCGAC,-0.0872
9,ATTTTCCC,-0.105
10,GGCAAACA,-0.119
11,CCCCGGAC,0.357
12,TGCCTACA,-0.15
13,CGAGTTAC,0.0146
14,GATGTATA,0.0593
15,AAAGTTCA,-0.00163
16,AGGGGGTA,-0.323
17,ATATTTAC,0.282
18,CTCATCCA,-0.124
19,AGAGTCTG,-0.236
20,TCTAGCCA,-0.0636
21,GATAACAA,0.205
22,CTAGATGA,-0.0501
23,ATATACAA,0.256
24,ATATACTC,0.197
25,CCGCCTAG,-0.166

row,Sequence,PBM E-score
1,ATTATTCA,0.289
2,ACACTTGA,-0.00965
3,TCAAGAAA,0.316
4,ACGGAGAC,0.232
5,CTTGAGAA,-0.0815
6,TAATATGA,0.315
7,ACATTATC,0.102
8,ACAGAACG,-0.0202
9,GGCGATGA,-0.143
10,AAGGTCCA,-0.135
11,ATTCTACC,0.0903
12,CGACTTAC,-0.0195
13,CGACGCTA,-0.089
14,ATGGGAAA,0.0371
15,ATTCCGAC,0.219
16,ATGGACTA,-0.0502
17,CGGACTAC,0.464
18,AGCGGACG,-0.118
19,GACTAATA,0.196
20,GTCCTACA,-0.0165
21,CTACAATA,0.181
22,CTCCGGAA,0.442
23,CGGCCTGC,-0.186
24,AATAGCTC,-0.207
25,GATTTCAA,0.147

row,Sequence,PBM E-score
1,TTATTAAA,0.273
2,GCTTCGTA,0.0454
3,TCCATGAA,0.131
4,CCCGATCA,-0.133
5,AAAACAAT,0.215
6,CTACTATC,0.312
7,ATCCCGGA,0.328
8,CCAACGGA,0.207
9,AGTACGGC,-0.0481
10,ACTCCGAT,0.491
11,AATTGCGT,0.134
12,GGCAGCAA,-0.129
13,CAAGTTTA,0.0197
14,ACTTGCCT,-0.0394
15,CTCTGTGA,-0.105
16,GTTTATTA,0.302
17,GGAGTATA,0.311
18,CTTCGGTA,0.0563
19,ATAATTTA,0.337
20,CGCCAAAG,-0.237
21,CGATTCCG,0.314
22,CAACGGAC,0.291
23,TGAATACA,0.241
24,CATGAAGC,-0.0952
25,CAATCAGG,-0.167

row,Sequence,PBM E-score
1,CACCGGCC,-0.231
2,CATCCGAA,0.151
3,ACAGACAA,0.294
4,TACCGGAA,0.298
5,CCAAGGGG,-0.143
6,GGACTTAA,0.326
7,ATGAACCC,0.00896
8,AAATAAAT,0.329
9,ATCATTAA,0.305
10,ACATCGGC,-0.0386
11,TTATATAA,0.358
12,ATACGGGC,-0.126
13,AGGCCCTG,-0.302
14,TCGAGAAA,0.103
15,CGCAGCTA,-0.0718
16,GGATAGCA,0.0461
17,CGCTGTGA,-0.225
18,CCACCCCA,-0.221
19,AGACGAGG,-0.182
20,CATGGGTC,-0.185
21,TATAATAA,0.298
22,CAAAATTC,0.308
23,CCCCCGGA,0.0624
24,GGGACTGA,-0.185
25,ACTTATAC,0.264

row,Sequence,PBM E-score
1,ACTTGAAC,0.157
2,TATTCCCA,0.139
3,CACCTTGC,0.00165
4,GACTCGCC,-0.158
5,CATGTCCG,0.382
6,GGGAGTAC,-0.064
7,CGGATAAA,0.341
8,CCACCGGC,0.0248
9,GGCTTTCA,0.0417
10,GGACGTAA,-0.136
11,AATCTGTC,0.133
12,CAGAGTCC,0.17
13,GGGACTAA,-0.0778
14,AATTTAAC,0.255
15,GCTCTTAC,0.132
16,GCGAACGA,0.0664
17,ACTCATAC,0.0873
18,ACTATTCT,0.0103
19,ACGGAGGA,0.0201
20,ATCCATTA,0.076
21,ATTCCGGA,0.42
22,CAGAGAAG,-0.0543
23,AGAGCGCG,-0.155
24,ACTGGAAT,0.0551
25,AGTCAGCA,-0.0199

row,Sequence,PBM E-score
1,GCTCCGCA,0.227
2,CTAGGAGC,-0.306
3,GCTACTCC,0.3
4,AGCCCATA,-0.137
5,GAATAGGC,-0.0173
6,GGACGGCA,-0.0542
7,AAATTATG,0.175
8,CCGGAGGC,0.156
9,CTGCCAAA,-0.0297
10,CATTCCGA,0.25
11,AAATATTA,0.227
12,AGGACTAC,-0.118
13,CACCGAAA,0.137
14,TCCGACAA,0.337
15,GTGCAGGA,-0.23
16,TATCCGCA,0.169
17,AGATCGGA,0.348
18,ATATCGGC,-0.0245
19,ACGGAATC,0.252
20,AATATATC,0.322
21,CCCGTTAG,-0.0959
22,AGTTTAAT,0.069
23,ACCTGTTC,-0.081
24,GCCTTAAA,0.0657
25,ATTACGGA,0.353

row,Sequence,PBM E-score
1,AAAATTAA,0.221
2,ATACGAGA,-0.0254
3,CCCGATTC,0.0897
4,CTGACCTC,-0.121
5,ACGAGTGA,-0.115
6,ATCAGATG,-0.0902
7,CGTCTGTC,-0.213
8,CAATCTCG,-0.097
9,AGCCAGCG,-0.249
10,ACCCGGAA,0.197
11,GACGCCTC,-0.125
12,AGAAGCCC,0.167
13,GAATTATA,0.335
14,AGAACAGC,-0.0298
15,ACGGAACA,0.229
16,ACGTACTA,-0.0235
17,ACTTGGTC,0.183
18,ATCCGACC,0.00218
19,CAGCCCGA,-0.211
20,GAGTCGGA,0.324
21,GCGAGAAA,0.0168
22,GTCCGGAC,0.469
23,AAAATAAC,0.12
24,CGCTCCAC,-0.012
